The supplement of paper PMC10338343
± gives the standard deviation.

Key:
[1] = tested on: MILI (PIWIL2) piRISC loaded with L1MC piRNA (26 nt); test: pre-steady-state target cleavage rate (min^-1); guide: L1MC piRNA 5'p-UAACUAAAUACUAUGCAAGCUGUAGG; higher = faster piRNA-guided slicing of the target
Method in brief: (§1)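 Cleave-'n-Seq reactions paired 0.1 nM transcribed, DNA-blocked target RNA library with 1 nM active affinity-purified piRISC holding one synthetic guide, plus or minus 500 nM GTSF1 partner protein, in HEPES–potassium acetate buffer at 33 °C for 0–8 or 0–960 min. After sequencing of uncleaved targets and normalisation to depth and weakly complementary targets, the pre-steady-state cleavage rate was taken from a burst-and-steady-state fit. Three trials were pooled, and k3 was capped at 0.0001 min^-1.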

[2] = tested on: EfPiwi piRISC loaded with L1MC piRNA (26 nt); test: pre-steady-state target cleavage rate (min^-1); auxiliary factor: 500 nM Ephydatia muelleri Gtsf1; guide: L1MC piRNA 5'p-UAACUAAAUACUAUGCAAGCUGUAGG; MIWI and MILI are mouse PIWI proteins and EfPiwi is from a freshwater sponge; tags in brackets are library labels; higher = faster piRNA-guided slicing of the target
Method in brief: as §1

[3] = auxiliary factor: 500 nM mouse GTSF1
[4] = auxiliary factor: none (no GTSF1)

Question: Which “pre-steady-state target cleavage rate” value [1, 3] does the source give for UCCUGCAACAGCUUGCAUAGUAAUUAGUUA here?
Answer: 0.34 ± 0.025

Question: And the “pre-steady-state target cleavage rate” value [1, 4]?
Answer: 0.00709 ± 0.0027

Question: And the “pre-steady-state target cleavage rate” value [2]?
Answer: 0.00951 ± 0.0021

Question: What does the source list for UCCUCCUACAGCUUGCAUAGUAUUCAGUUA?
Answer: pre-steady-state target cleavage rate [1, 3]: 0.229 ± 0.034; pre-steady-state target cleavage rate [1, 4]: 0.00319 ± 0.0024; pre-steady-state target cleavage rate [2]: 0.0063 ± 0.0029

Question: With UCCUGGUAGAGCUUGGAUAGUAUUUAGUUA as the sequence, how does the “pre-steady-state target cleavage rate” value [1, 3] read?
Answer: 0.15 ± 0.0091

Question: What about the “pre-steady-state target cleavage rate” value [1, 4] of the same sequence?
Answer: 0.00624 ± 0.0029

Question: And the “pre-steady-state target cleavage rate” value [2]?
Answer: 0.004 ± 0.0023

Question: With UCCUCCCACAGCUUGCAUAGUAUUUAGUUA as the sequence, how does the “pre-steady-state target cleavage rate” value [1, 3] read?
Answer: 0.296 ± 0.015

Question: What about the “pre-steady-state target cleavage rate” value [1, 4] of the same sequence?
Answer: 0.00691 ± 0.0024

Question: What about the “pre-steady-state target cleavage rate” value [2] of the same sequence?
Answer: 0.128 ± 0.029

Question: What does the source list for UCCUGGAUGGGCUUGCAUAGUAUUUAGUUA?
Answer: pre-steady-state target cleavage rate [1, 3]: 0.17 ± 0.021; pre-steady-state target cleavage rate [1, 4]: 0.0171 ± 0.0035; pre-steady-state target cleavage rate [2]: 0.0238 ± 0.0063

Question: How did the “pre-steady-state target cleavage rate” value [1, 3] turn out when UCCUCCUACAGGUUGCAUUGUAUUUAGUUA was run?
Answer: 0.152 ± 0.012

Question: And the “pre-steady-state target cleavage rate” value [1, 4]?
Answer: 0.00725 ± 0.0019

Question: What about the “pre-steady-state target cleavage rate” value [2] of the same sequence?
Answer: 0.0124 ± 0.0028

Question: Which results are given for UCCUGGUACAGCUUGCAUAGUAUUUAGUAUA?
Answer: pre-steady-state target cleavage rate [1, 3]: 0.224 ± 0.031; pre-steady-state target cleavage rate [1, 4]: 0.00565 ± 0.0029; pre-steady-state target cleavage rate [2]: 0.00633 ± 0.0024

Question: What does the source list for UCCUCCUACAGCAUGCUUAGUAUUUAGUUA?
Answer: pre-steady-state target cleavage rate [1, 3]: 0.206 ± 0.015; pre-steady-state target cleavage rate [1, 4]: 0.00645 ± 0.0024; pre-steady-state target cleavage rate [2]: 0.0116 ± 0.0032

Question: With UCCUGGUACAGGAUGCAUAGUAUUUAGUAA as the sequence, how does the “pre-steady-state target cleavage rate” value [1, 3] read?
Answer: 0.172 ± 0.021

Question: And the “pre-steady-state target cleavage rate” value [1, 4]?
Answer: 0.00595 ± 0.002

Question: What about the “pre-steady-state target cleavage rate” value [2] of the same sequence?
Answer: 0.00412 ± 0.002

Question: With UCCUCCUUCAGCUUGCAUAGUAUUUAGUAA as the sequence, how does the “pre-steady-state target cleavage rate” value [1, 3] read?
Answer: 0.228 ± 0.021

Question: And the “pre-steady-state target cleavage rate” value [1, 4]?
Answer: 0.00401 ± 0.0018

Question: What about the “pre-steady-state target cleavage rate” value [2] of the same sequence?
Answer: 0.012 ± 0.005

Question: UCCUGGAUCAGCUUGCUUAGUAUUUAGUUA was tested. Which “pre-steady-state target cleavage rate” value [1, 3] did it give?
Answer: 0.248 ± 0.019

Question: And the “pre-steady-state target cleavage rate” value [1, 4]?
Answer: 0.0092 ± 0.0031

Question: And the “pre-steady-state target cleavage rate” value [2]?
Answer: 0.0228 ± 0.0071

Question: What does the source list for UCCUGGUACAGCUUGCAUAGUAUUUAUUUA?
Answer: pre-steady-state target cleavage rate [1, 3]: 0.166 ± 0.037; pre-steady-state target cleavage rate [1, 4]: 0.0109 ± 0.0041; pre-steady-state target cleavage rate [2]: 0.00732 ± 0.0063

Question: What does the source list for UCCUGGAUGAGCUUGCAUAGUACUUAGUUA?
Answer: pre-steady-state target cleavage rate [1, 3]: 0.127 ± 0.018; pre-steady-state target cleavage rate [1, 4]: 0.00646 ± 0.0022; pre-steady-state target cleavage rate [2]: 0.0106 ± 0.0037

Question: How did the “pre-steady-state target cleavage rate” value [1, 3] turn out when “UCCUGGAUGUCCUUGCAUAGUAUUUAGUUG [g2:g19:cont:t1G]” was run?
Answer: 0.0765 ± 0.0096

Question: What about the “pre-steady-state target cleavage rate” value [1, 4] of the same sequence?
Answer: 0.00821 ± 0.002

Question: And the “pre-steady-state target cleavage rate” value [2]?
Answer: 0.00478 ± 0.0018

Question: With UCCUGGAACAGCUUGCAUUGUAUUUAGUAA as the sequence, how does the “pre-steady-state target cleavage rate” value [1, 3] read?
Answer: 0.17 ± 0.02

Question: What about the “pre-steady-state target cleavage rate” value [1, 4] of the same sequence?
Answer: 0.00563 ± 0.0025

Question: What about the “pre-steady-state target cleavage rate” value [2] of the same sequence?
Answer: 0.00646 ± 0.0024

Question: What does the source list for UCCUGGUAGUGCUUGCAUAGUAUUUAGUUA?
Answer: pre-steady-state target cleavage rate [1, 3]: 0.184 ± 0.018; pre-steady-state target cleavage rate [1, 4]: 0.00947 ± 0.0025; pre-steady-state target cleavage rate [2]: 0.0152 ± 0.0047

Question: With UCCUGCUUCAGCUUGGAUAGUAUUUAGUUA as the sequence, how does the “pre-steady-state target cleavage rate” value [1, 3] read?
Answer: 0.268 ± 0.015

Question: What about the “pre-steady-state target cleavage rate” value [1, 4] of the same sequence?
Answer: 0.0068 ± 0.002

Question: What about the “pre-steady-state target cleavage rate” value [2] of the same sequence?
Answer: 0.0331 ± 0.007

Question: Which results are given for UCCUCCUACAGGUUGCAUAGUAUUUUGUUA?
Answer: pre-steady-state target cleavage rate [1, 3]: 0.137 ± 0.021; pre-steady-state target cleavage rate [1, 4]: 0.00378 ± 0.0021; pre-steady-state target cleavage rate [2]: 0.00418 ± 0.0015

Question: For “UCCUGGAUGUCCUUGCAUAGUAUUUAGUUU [g2:g19:cont:t1U]”, which “pre-steady-state target cleavage rate” value [1, 3] is on record?
Answer: 0.17 ± 0.022

Question: And the “pre-steady-state target cleavage rate” value [1, 4]?
Answer: 0.0113 ± 0.0024

Question: And the “pre-steady-state target cleavage rate” value [2]?
Answer: 0.00601 ± 0.0034

Question: Which “pre-steady-state target cleavage rate” value [1, 3] does the source give for UCCUGGAUGUGUUUGCAUAGUAUUUAGUUA here?
Answer: 0.16 ± 0.019

Question: What about the “pre-steady-state target cleavage rate” value [1, 4] of the same sequence?
Answer: 0.00817 ± 0.0033

Question: And the “pre-steady-state target cleavage rate” value [2]?
Answer: 0.0181 ± 0.0055

Question: For UCCUGCAACAGCAUGCAUAGUAUUUAGUUA, which “pre-steady-state target cleavage rate” value [1, 3] is on record?
Answer: 0.329 ± 0.023

Question: What about the “pre-steady-state target cleavage rate” value [1, 4] of the same sequence?
Answer: 0.00926 ± 0.0035

Question: And the “pre-steady-state target cleavage rate” value [2]?
Answer: 0.0232 ± 0.0055

Question: Which results are given for UCCUGGUACACCUAGCAUAGUAUUUAGUUA?
Answer: pre-steady-state target cleavage rate [1, 3]: 0.201 ± 0.044; pre-steady-state target cleavage rate [1, 4]: 0.00696 ± 0.0032; pre-steady-state target cleavage rate [2]: 0.00319 ± 0.0029

Question: Which “pre-steady-state target cleavage rate” value [1, 3] does the source give for UCCUCCUACAGCGUUGCAUAGUAUUUAGUUA here?
Answer: 0.296 ± 0.021

Question: What about the “pre-steady-state target cleavage rate” value [1, 4] of the same sequence?
Answer: 0.0063 ± 0.0021

Question: And the “pre-steady-state target cleavage rate” value [2]?
Answer: 0.0299 ± 0.009

Question: What does the source list for UCCUGCUACAGCUUGCAAAGUAUUUAGUAA?
Answer: pre-steady-state target cleavage rate [1, 3]: 0.121 ± 0.021; pre-steady-state target cleavage rate [1, 4]: 0.00272 ± 0.0025; pre-steady-state target cleavage rate [2]: 0.00434 ± 0.0016

Question: Which results are given for UCCUCCUACACCUUGCAUAGUAUAUAGUUA?
Answer: pre-steady-state target cleavage rate [1, 3]: 0.199 ± 0.028; pre-steady-state target cleavage rate [1, 4]: 0.00295 ± 0.0027; pre-steady-state target cleavage rate [2]: 0.00711 ± 0.0039
